Laboratory results taken from PubChem BioAssay (NCATS).
Records with an inconclusive call do not appear. The source made the active and inactive calls. Unless noted, calls follow the shape of the dose curve; as a rule, active = well fitted curve in the direction sought with a large enough effect; inconclusive = small, poorly fitted or top-dose-only effect, or another doubt; inactive = no such curve, though single readings can be large; an effect the other way counts as inactive or inconclusive.

Columns and labels:
[1] = biological target: Lysosomal acid glucosylceramidase (Homo sapiens) (UniProt P04062); test: Glucocerebrosidase-p2 (AID 348; in the data active = potency below about 10 µM; also: potency is read from the fitted curve at half-maximal effect); settings: purified GBA, blue fluorogenic substrate, 40 min
Procedure, shortened: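 Compounds titrated from 0.6 nM upwards against 0.2 nM enzyme in pH 5.9 citric acid/KH2PO4, taurocholate, tween-20; blue fluorogenic substrate 80 uM, 40 min room temperature, stopped and read Ex 365/Em 440 for AC50.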

[2] = AP1 Signaling Pathway (AID 357; active = well fitted curve in either direction with a large enough effect, not every such curve was filed as active;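 also: ME-180 reporter cells stimulated with EGF at its EC50 level; % is scaled to controls: 0 for no effect and ±100 for the full control effect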)
Procedure, shortened: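 Cells are seeded overnight, exposed to compound titrations and an EC50 level of EGF for 5 hours at 37 °C, then loaded with CCF4 dye for 2.5 hours. Beta-lactamase activity under the AP-1 element is read as a blue/green ratio.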

[3] = biological target: Cytochrome P450 1A2 (Homo sapiens) (UniProt P05177); test: p450-cyp1a2 (AID 410; calls by dose curve;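 also: -100% = full effect of reference inhibitor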)
Procedure, shortened: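 20nM CYP1A2 with 100uM Luciferin-ME (at Km) in 100mM KPO4; compound preincubated 10 min, NADPH regeneration added, 60 min at room temperature. Luciferin quantified by luminescence after detection reagent; normalized to 57 uM furafylline.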

[4] = NFAT Signaling Pathway (AID 444; active = well fitted curve in either direction with a large enough effect, not every such curve was filed as active;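 also: carbachol stimulus at about its EC50 of 1 µM final; % is scaled to controls: 0 for no effect and ±100 for the full control effect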); settings: Jurkat NFAT-bla M1, carbachol, beta-lactamase ratio, 5 h; at 17.2 µM (top of the series) unless noted
Procedure, shortened: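 Jurkat cells with NFAT-driven β-lactamase reporter and co-expressed M1 receptor, stimulated with carbachol (final 1 uM, ~EC50), compound titration, 5 h at 37 °C. CCF4 loaded 1 h at RT; 460/530 nm ratio gave %activity and AC50.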

[5] = Stat Signaling Pathway (AID 446; active = well fitted curve in either direction with a large enough effect, not every such curve was filed as active;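 also: ME-180 cervical cancer cells given 40 pM IL-6 alongside compound; SIE-controlled beta-lactamase reporter measured as 460/530 nm FRET emission ratio; % is scaled to controls: 0 for no effect and ±100 for the full control effect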)
Procedure, shortened: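 IL-6/STAT signaling read in ME-180 cells via an SIE beta-lactamase reporter. Stimulus was 40 pM IL-6 (its AC50) for 5 hrs, so both activation and inhibition register.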

[6] = biological target: Glucocorticoid receptor (Homo sapiens) (UniProt P04150); test: GR-GFP Redistribution (AID 450;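 active = compounds whose dose series gives a full or clear partial fitted curve of increased nuclear translocation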; also: potency is read from the fitted curve at half-maximal effect); settings: U2OS GR-GFP nuclear translocation, laser cytometry, 2 h
[7] = biological target: Glucocorticoid receptor (Homo sapiens) (UniProt P04150); test: GR-EFC Redistribution (AID 451; calls by dose curve; also: potency is read from the fitted curve at half-maximal effect); settings: CHO-K1 GR-EFC translocation, beta-gal luminescence, 2 h
Procedure, shortened: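 CHO-K1 cells expressing nuclear EA and GR-ED fragments of b-gal; compounds titrated up to 46 uM final, 2 h at 37 C. GR nuclear translocation read as complemented b-gal luminescence after 1 h RT detection.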

[8] = biological target: 3',5'-cyclic-AMP phosphodiesterase 4B (Homo sapiens) (UniProt Q07343); test: qHTS Assay for Inhibitors of PDE-IV (AID 607; active = well fitted activation curve with a large enough effect in the main read-out, with a control signal flat, not every such curve was filed as active; also: % of control where 0% means no effect)
Procedure, shortened: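 Live HEK293 cells with a modified cyclic nucleotide-gated (CNG) channel report intracellular cAMP via membrane-potential dye fluorescence (ex 535/em 590 nm). Endogenous PDE-IV was targeted. Compounds were tested at up to 22.9 uM final; RO 20-1724 100 uM served as control.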

[9] = biological target: ATP-dependent 6-phosphofructokinase (Trypanosoma brucei brucei) (UniProt O15648); test: qHTS Assay to Find Inhibitors of T. brucei phosphofructokinase: hit validation (AID 492961);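 also: luminescence reports ADP formed as PFK phosphorylates fructose-6-phosphate with ATP; % is scaled to controls: 0 for no effect and ±100 for the full control effect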
Procedure, shortened: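 Compounds titrated; %activity normalized to 0x and 1x enzyme controls, curve-fitted. Readout: ADP-Glo luminescence after 45 min room-temperature reaction of 1.25 nM PFK, 0.1 mM ATP, 0.5 mM F6P, pH 8.0.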

[10] = biological target: Ubiquitin carboxyl-terminal hydrolase 1 (Homo sapiens) (UniProt O94782); test: Inhibitors of USP1/UAF1: Pilot qHTS (AID 504865);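 also: rhodamine fluorescence freed from ubiquitin-rhodamine substrate followed over time; top concentration of the series differs between compounds; % is scaled to controls: 0 for no effect and ±100 for the full control effect; nearly all actives have a fitted effect of over 35% in size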
Procedure, shortened: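 1nM USP1/UAF1 + cpd, 15 min RT; start w/ Ub-Rho 150nM final; kinetic FL 480/540 nm, 6 reads q60 s. Buffer 50mM HEPES pH 7.8, 0.5mM EDTA, 1mM TCEP, 0.01% Tween-20, 0.1 mg/ml BSA.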

[11] = biological target: Luciferin 4-monooxygenase (Photinus pyralis) (UniProt P08659); test: Biochemical firefly luciferase enzyme assay for NPC (AID 624030);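 also: purified P. pyralis luciferase at 10 nM with luciferin and ATP substrate; 0% = DMSO and -100% = full luciferase inhibition by PTC124 control; nearly all actives have a fitted effect of over 70% in size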
Procedure, shortened: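 Purified P. pyralis luciferase at 10 nM in 50 mM Tris Acetate (final), luminescence read within 5 minutes of enzyme addition to compounds. Activity normalised to PTC124 versus DMSO; concentration-response curves classed by r2, magnitude and activity.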

[12] = S16 Schwann cell viability assay (CellTiter-Glo assay) (AID 624031);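 also: cellular ATP luminescence as a viability measure; plate controls were DMSO-treated cells for no effect and cell-free wells for full effect; nearly all actives have a fitted effect of over 70% in size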
Procedure, shortened: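 CellTiter-Glo ATP luminescence counter-screen in untransfected S16 rat Schwann cells, 24h compound exposure at 37 degree Celsius after overnight seeding (500-750 cells/well); response scaled between cell-free wells and DMSO (0% activity), curves classed by r2 and magnitude.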

[13] = S16 Schwann cell PMP22 intronic element firefly luciferase assay (AID 624032);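 also: plate controls were DMSO for no effect and PTC124 positive control mean for full effect; nearly all actives have a fitted effect of over 30% in size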
Procedure, shortened: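 Rat S16 Schwann cells stably carrying firefly luciferase driven by a PMP22 intronic element, in 10% FBS, treated 24 h at 37 C. ONE-Glo luminescence normalized to PTC124 control and DMSO (0%); curves classed by r2, magnitude and activity.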

[14] = biological target: Cytochrome P450 2D6 (Homo sapiens) (UniProt P10635); test: Cytochrome P450 family 2 subfamily D member 6 (CYP2D6) small molecule antagonists: luciferase biochemical (cell-free) qHTS assay (AID 1645840; active = well fitted curve in the direction sought with a large enough effect in the repeat runs; an effect the other way counts as inactive or inconclusive; also: % is scaled to controls: 0 for no effect and ±100 for the full control effect; nearly all actives have a fitted effect of over 55% in size)
Procedure, shortened: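 P450-Glo luminescent screen: recombinant CYP2D6 enzyme–proluciferin substrate mix preincubated with compound 10 min at room temperature, then NADPH regeneration added for 1 h at room temperature. Detection reagent added for 20 min; luciferin light read as relative luminescence units.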

[15] = biological target: Cytochrome P450 2C9 (Homo sapiens) (UniProt P11712); test: Cytochrome P450 family 2 subfamily C member 9 (CYP2C9) small molecule antagonists: luciferase biochemical (cell-free) qHTS assay (AID 1645842; active = well fitted curve in the direction sought with a large enough effect in the repeat runs; an effect the other way counts as inactive or inconclusive; also: % is scaled to controls: 0 for no effect and ±100 for the full control effect; nearly all actives have a fitted effect of over 55% in size)
Procedure, shortened: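 Luminescence, after 20 min with luciferin detection reagent, reflected CYP2C9 turnover during a 1 h NADPH-driven reaction at 37C. Enzyme-substrate mix contained 0.4% bovine serum albumin and was preincubated with compound 10 min at room temperature.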

[16] = biological target: Phospholipid hydroperoxide glutathione peroxidase GPX4 (Homo sapiens) (UniProt P36969); test: Primary qHTS Assay for Inhibitors of Recombinant Selenoprotein Glutathione Peroxidase 4 (GPX4) (AID 1845192); also: nearly all actives have a fitted effect of over 65% in size
Procedure, shortened: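 GR-coupled assay: recombinant GPX4 preincubated 30 min with compound at room temperature; final 200 nM GPX4, 1 mM GSH, 0.5 mM cumene hydroperoxide, 0.5 mM NADPH, 100 nM GR, 0.01% BSA, pH 7.5 Tris. NADPH fluorescence (340/450 nm) read at 0 and 15 min.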

[17] = qHTS profiling for inhibitors of Plasmodium falciparum proliferation (AID 504749);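 also: 0% = DMSO vehicle and full inhibition = artemisinin control; nearly all actives have a fitted effect of over 60% in size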; settings: P. falciparum in erythrocytes, SYBR Green DNA, 72 h, at 28.7 µM (top of the series)
Procedure, shortened: (§1)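 P. falciparum-infected erythrocytes (0.3% parasitemia, 2.5% hematocrit) incubated with compound 72 h at 37 C, 5% CO2. Parasite DNA detected by SYBR Green after lysis, overnight at room temperature; normalised to 0.29 uM artemisinin and DMSO.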

[18] = system: 3D7; test: as above; settings: P. falciparum in erythrocytes, SYBR Green DNA, 72 h; series mostly up to 12.8 µM
Procedure, shortened: as §1

[19] = system: 7G8; test: as above; settings: P. falciparum in erythrocytes, SYBR Green DNA, 72 h; series mostly up to 12.8 µM
Procedure, shortened: as §1

[20] = system: AA1029; test: as above; settings: P. falciparum in erythrocytes, SYBR Green DNA, 72 h; series mostly up to 12.8 µM
Procedure, shortened: as §1

[21] = system: AS120; test: as above; settings: P. falciparum in erythrocytes, SYBR Green DNA, 72 h; series mostly up to 12.8 µM
Procedure, shortened: as §1

[22] = system: ATS189; test: as above; settings: P. falciparum in erythrocytes, SYBR Green DNA, 72 h; series mostly up to 12.8 µM
Procedure, shortened: as §1

[23] = system: ATS95; test: as above; settings: P. falciparum in erythrocytes, SYBR Green DNA, 72 h; series mostly up to 12.8 µM
Procedure, shortened: as §1

[24] = system: C2A; test: as above; settings: P. falciparum in erythrocytes, SYBR Green DNA, 72 h; series mostly up to 12.8 µM
Procedure, shortened: as §1

[25] = system: CP185; test: as above; settings: P. falciparum in erythrocytes, SYBR Green DNA, 72 h; series mostly up to 12.8 µM
Procedure, shortened: as §1

[26] = system: CP191; test: as above; settings: P. falciparum in erythrocytes, SYBR Green DNA, 72 h; series mostly up to 12.8 µM
Procedure, shortened: as §1

[27] = system: CP192; test: as above; settings: P. falciparum in erythrocytes, SYBR Green DNA, 72 h; series mostly up to 12.8 µM
Procedure, shortened: as §1

[28] = system: CP194; test: as above; settings: P. falciparum in erythrocytes, SYBR Green DNA, 72 h; series mostly up to 12.8 µM
Procedure, shortened: as §1

[29] = system: CP201; test: as above; settings: P. falciparum in erythrocytes, SYBR Green DNA, 72 h; series mostly up to 12.8 µM
Procedure, shortened: as §1

[30] = system: CP203; test: as above; settings: P. falciparum in erythrocytes, SYBR Green DNA, 72 h; series mostly up to 12.8 µM
Procedure, shortened: as §1

[31] = system: CP211; test: as above; settings: P. falciparum in erythrocytes, SYBR Green DNA, 72 h; series mostly up to 12.8 µM
Procedure, shortened: as §1

[32] = system: CP215; test: as above; settings: P. falciparum in erythrocytes, SYBR Green DNA, 72 h; series mostly up to 12.8 µM
Procedure, shortened: as §1

[33] = system: CP217; test: as above; settings: P. falciparum in erythrocytes, SYBR Green DNA, 72 h; series mostly up to 12.8 µM
Procedure, shortened: as §1

[34] = system: CP237; test: as above; settings: P. falciparum in erythrocytes, SYBR Green DNA, 72 h; series mostly up to 12.8 µM
Procedure, shortened: as §1

[35] = system: CP238; test: as above; settings: P. falciparum in erythrocytes, SYBR Green DNA, 72 h; series mostly up to 12.8 µM
Procedure, shortened: as §1

[36] = system: CP247; test: as above; settings: P. falciparum in erythrocytes, SYBR Green DNA, 72 h; series mostly up to 12.8 µM
Procedure, shortened: as §1

[37] = system: CP250; test: as above; settings: P. falciparum in erythrocytes, SYBR Green DNA, 72 h; series mostly up to 12.8 µM
Procedure, shortened: as §1

Glucocorticoid receptor (Homo sapiens), sequence (P04150 whole entry, looked up, the tested form may be a part): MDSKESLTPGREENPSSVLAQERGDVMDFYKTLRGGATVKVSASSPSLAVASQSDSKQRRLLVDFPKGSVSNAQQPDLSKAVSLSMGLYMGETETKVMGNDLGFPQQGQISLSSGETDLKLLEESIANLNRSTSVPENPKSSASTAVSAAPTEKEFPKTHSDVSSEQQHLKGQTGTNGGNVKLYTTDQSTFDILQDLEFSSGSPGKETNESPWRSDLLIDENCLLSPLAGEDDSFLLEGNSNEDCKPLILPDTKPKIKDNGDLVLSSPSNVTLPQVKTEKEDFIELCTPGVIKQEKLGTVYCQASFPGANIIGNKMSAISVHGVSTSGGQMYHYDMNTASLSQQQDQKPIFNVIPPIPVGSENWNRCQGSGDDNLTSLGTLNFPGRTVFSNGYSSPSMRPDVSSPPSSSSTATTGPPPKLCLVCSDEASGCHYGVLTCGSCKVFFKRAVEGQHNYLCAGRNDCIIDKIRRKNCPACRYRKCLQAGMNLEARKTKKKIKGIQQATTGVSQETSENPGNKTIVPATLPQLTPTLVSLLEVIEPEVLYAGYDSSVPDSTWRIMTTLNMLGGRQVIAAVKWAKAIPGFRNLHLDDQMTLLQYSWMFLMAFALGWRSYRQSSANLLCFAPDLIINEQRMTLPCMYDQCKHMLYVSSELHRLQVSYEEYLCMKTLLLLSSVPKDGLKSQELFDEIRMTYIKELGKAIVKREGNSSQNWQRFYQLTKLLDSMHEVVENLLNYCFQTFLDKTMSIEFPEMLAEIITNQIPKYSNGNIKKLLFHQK
Cytochrome P450 2C9 (Homo sapiens), sequence (P11712 whole entry, looked up): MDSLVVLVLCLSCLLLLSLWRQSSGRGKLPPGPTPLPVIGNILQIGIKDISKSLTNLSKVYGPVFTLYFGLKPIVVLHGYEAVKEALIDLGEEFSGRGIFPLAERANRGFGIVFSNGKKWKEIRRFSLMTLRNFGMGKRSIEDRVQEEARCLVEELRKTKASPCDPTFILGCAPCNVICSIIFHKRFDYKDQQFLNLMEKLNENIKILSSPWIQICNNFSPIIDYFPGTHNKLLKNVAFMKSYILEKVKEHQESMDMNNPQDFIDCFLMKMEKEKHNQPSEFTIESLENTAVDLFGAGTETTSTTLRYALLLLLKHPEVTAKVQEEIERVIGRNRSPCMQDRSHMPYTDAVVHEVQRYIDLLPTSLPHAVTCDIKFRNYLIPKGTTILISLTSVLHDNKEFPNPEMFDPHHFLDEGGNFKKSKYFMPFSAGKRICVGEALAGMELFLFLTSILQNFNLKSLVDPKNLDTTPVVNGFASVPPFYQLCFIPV
Luciferin 4-monooxygenase (Photinus pyralis), sequence (P08659 whole entry, looked up): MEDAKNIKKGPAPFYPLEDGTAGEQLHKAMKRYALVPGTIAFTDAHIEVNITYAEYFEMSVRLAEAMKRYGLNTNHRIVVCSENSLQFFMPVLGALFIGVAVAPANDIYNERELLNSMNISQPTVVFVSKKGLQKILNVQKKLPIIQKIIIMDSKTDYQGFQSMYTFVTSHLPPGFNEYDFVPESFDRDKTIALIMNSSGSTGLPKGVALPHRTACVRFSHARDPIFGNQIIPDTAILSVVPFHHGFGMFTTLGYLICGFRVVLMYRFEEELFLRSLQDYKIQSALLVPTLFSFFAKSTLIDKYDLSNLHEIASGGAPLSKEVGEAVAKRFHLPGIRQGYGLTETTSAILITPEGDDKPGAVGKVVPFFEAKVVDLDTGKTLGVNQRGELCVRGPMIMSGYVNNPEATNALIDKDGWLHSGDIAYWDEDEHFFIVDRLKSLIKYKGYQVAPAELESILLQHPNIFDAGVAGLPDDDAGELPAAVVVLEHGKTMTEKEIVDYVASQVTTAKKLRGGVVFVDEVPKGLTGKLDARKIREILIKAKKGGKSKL
ATP-dependent 6-phosphofructokinase (Trypanosoma brucei brucei), sequence (O15648 whole entry, looked up): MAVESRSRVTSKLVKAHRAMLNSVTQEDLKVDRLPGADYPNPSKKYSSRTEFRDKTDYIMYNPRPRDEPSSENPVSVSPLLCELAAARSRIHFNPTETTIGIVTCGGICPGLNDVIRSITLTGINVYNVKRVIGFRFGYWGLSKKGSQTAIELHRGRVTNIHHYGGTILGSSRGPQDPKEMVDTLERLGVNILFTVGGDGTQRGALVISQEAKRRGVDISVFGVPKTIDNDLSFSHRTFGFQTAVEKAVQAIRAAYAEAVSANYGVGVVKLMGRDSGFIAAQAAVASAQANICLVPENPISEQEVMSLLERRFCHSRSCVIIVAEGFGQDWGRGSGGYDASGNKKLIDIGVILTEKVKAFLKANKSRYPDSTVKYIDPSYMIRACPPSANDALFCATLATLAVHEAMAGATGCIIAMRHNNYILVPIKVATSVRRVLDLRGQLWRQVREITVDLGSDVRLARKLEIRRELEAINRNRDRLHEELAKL
Cytochrome P450 1A2 (Homo sapiens), sequence (P05177 whole entry, looked up): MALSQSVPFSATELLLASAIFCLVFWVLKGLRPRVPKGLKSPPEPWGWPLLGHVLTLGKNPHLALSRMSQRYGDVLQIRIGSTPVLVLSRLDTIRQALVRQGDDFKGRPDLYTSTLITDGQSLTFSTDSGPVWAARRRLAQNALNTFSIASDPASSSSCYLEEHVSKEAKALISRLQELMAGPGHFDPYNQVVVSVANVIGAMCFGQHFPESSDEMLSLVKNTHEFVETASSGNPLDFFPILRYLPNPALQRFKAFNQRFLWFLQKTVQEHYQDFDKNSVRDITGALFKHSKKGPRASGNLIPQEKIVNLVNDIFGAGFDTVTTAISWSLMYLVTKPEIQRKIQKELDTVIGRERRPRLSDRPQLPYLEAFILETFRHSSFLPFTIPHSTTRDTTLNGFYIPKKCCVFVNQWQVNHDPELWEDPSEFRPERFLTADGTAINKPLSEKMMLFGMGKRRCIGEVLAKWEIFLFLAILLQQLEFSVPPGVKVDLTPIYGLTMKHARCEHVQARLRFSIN
Cytochrome P450 2D6 (Homo sapiens), sequence (P10635 whole entry, looked up): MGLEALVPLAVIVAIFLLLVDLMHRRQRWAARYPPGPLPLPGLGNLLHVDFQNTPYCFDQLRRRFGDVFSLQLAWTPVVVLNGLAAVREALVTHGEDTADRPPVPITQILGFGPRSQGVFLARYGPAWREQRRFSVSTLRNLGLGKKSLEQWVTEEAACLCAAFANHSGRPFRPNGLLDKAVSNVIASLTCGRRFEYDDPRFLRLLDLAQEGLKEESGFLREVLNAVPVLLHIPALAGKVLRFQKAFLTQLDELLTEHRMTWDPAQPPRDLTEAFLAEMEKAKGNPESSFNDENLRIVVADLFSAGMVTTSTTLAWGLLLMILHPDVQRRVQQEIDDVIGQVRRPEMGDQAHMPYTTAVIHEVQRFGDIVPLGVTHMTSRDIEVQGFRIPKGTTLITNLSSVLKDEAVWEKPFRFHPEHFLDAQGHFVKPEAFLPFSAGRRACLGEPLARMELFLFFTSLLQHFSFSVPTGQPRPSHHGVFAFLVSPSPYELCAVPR
Phospholipid hydroperoxide glutathione peroxidase GPX4 (Homo sapiens), sequence (P36969 whole entry, looked up): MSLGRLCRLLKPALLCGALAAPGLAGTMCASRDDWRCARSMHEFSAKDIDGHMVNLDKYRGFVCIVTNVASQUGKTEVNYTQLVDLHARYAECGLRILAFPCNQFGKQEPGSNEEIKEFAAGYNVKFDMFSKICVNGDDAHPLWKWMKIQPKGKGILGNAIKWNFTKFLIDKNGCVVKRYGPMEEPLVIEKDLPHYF
3',5'-cyclic-AMP phosphodiesterase 4B (Homo sapiens), sequence (Q07343 whole entry, looked up): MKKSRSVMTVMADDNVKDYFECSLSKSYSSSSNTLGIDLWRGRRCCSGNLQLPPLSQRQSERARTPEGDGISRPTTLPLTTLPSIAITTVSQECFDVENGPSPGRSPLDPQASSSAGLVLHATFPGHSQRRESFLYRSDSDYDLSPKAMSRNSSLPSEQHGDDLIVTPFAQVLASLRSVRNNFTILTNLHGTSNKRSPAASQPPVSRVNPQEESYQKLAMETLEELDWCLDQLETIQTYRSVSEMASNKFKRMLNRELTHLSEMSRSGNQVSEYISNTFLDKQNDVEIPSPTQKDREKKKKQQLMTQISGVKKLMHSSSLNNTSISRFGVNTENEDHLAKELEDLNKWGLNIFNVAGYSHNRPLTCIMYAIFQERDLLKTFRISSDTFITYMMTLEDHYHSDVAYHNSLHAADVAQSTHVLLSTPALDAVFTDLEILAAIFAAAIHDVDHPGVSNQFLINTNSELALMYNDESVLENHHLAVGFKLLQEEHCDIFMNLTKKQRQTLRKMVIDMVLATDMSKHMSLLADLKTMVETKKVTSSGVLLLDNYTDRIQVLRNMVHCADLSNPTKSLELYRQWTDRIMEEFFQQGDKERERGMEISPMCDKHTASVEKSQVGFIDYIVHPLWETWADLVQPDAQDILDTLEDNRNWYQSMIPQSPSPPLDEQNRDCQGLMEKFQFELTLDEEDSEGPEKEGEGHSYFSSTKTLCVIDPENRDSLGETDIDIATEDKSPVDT
Lysosomal acid glucosylceramidase (Homo sapiens), sequence (P04062 whole entry, looked up): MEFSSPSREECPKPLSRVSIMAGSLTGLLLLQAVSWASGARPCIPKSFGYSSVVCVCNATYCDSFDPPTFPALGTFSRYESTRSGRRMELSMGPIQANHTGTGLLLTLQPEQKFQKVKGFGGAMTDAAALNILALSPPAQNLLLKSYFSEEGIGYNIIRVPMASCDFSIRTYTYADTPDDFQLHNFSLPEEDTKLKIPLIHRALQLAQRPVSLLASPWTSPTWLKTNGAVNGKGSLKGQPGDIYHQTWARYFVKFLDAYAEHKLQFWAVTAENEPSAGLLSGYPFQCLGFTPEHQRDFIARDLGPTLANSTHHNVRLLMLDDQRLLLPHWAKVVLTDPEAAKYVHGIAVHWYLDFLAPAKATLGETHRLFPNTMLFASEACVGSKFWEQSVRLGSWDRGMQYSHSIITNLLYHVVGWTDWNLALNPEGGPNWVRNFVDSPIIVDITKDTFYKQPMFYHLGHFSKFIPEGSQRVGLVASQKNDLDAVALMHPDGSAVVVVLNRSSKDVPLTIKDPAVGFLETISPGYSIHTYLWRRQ

O=C(O)[C@@H]1CCCN1
inactive: Potency [1] > 11.4 µM | outcome [2] | Potency [3] | activity change, negative = inhibition [4] -2.98% [at 7.69 µM] | outcome [5] | Potency [6] > 46 µM | Potency [7] > 9.22 µM | outcome [8] | outcome [9] | Potency [10] | Potency [11] | outcome [12] | Potency [13] | Potency [14] | Potency [15] | Potency [16] | activity, negative = inhibition ([17]; parasite line A) 3.04% | activity, negative = inhibition ([17]; parasite line B) -1.27% | Potency [18] | Potency [19] | Potency [20] | Potency [21] | Potency [22] | Potency [23] | Potency [24] | Potency [25] | Potency [26] | Potency [27] | Potency [28] | Potency [29] | Potency [30] | Potency [31] | Potency [32] | Potency [33] | Potency [34] | Potency [35] | Potency [36] | Potency [37]
